Experimental data from PubChem BioAssay (EPA / NIEHS).
Inconclusive results are not listed. Active and inactive are the calls of the source. The calls were made as follows: active = hit-call score of the fitted dose curve at least 0.9, where 1 is the maximum; inconclusive = response in the unintended direction; inactive = score below 0.9.

Test: CCTE_Harrill_HTTr_CellCount_MCF7: CCTE's Cell Proliferation Assessment for the High-Throughput Transcriptomics (HTTr) Platform, Harrill Lab (AID 2284012);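 also: cells exposed to compound for six hours; intended direction is loss of nuclei count meaning fewer cells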
Source text: This is a cell-based assay that evaluates cell viability and cell growth using high content imaging to count the number of Hoechst-labeled nuclei that are present in an assay well in 384-well format.This is a cell-based assay that evaluates cell viability and cell growth in MCF-7 cells. This was part of a full screening experiment. High content imaging is used to count the number of Hoechst-labeled nuclei that are present in an assay well in 384-well format.The assay component endpoint CCTE_Harrill_HTTr_CellCount_MCF7 was analyzed with bidirectional fitting relation to DMSO as the negative control and baseline of activity. Using a type of viability reporter, loss-of-signal activity can be used to understand changes in cell count. To generalize the intended target to other relatable targets, this assay endpoint is annotated to cell cycle, where the subfamily is cell count.
Chemicals were tested in MCF7 cells in an eight point dilution series with a six hour exposure duration.

SMILES	outcome
CC(O)COc1ccccc1 (stereo not given)	inactive
O=C(O)C(=O)O	inactive
O=C(CCCN1CCC(O)(c2ccc(Cl)cc2)CC1)c1ccc(F)cc1	inactive
CC(=O)Nc1ccc(S(N)(=O)=O)cc1	inactive
CCCCCCCCCCCCCCCCCC[N+](C)(C)Cc1ccccc1	inactive
C[C@]12CC[C@@H]3c4ccc(O)cc4CC[C@H]3[C@@H]1C[C@@H](O)[C@@H]2O	inactive
Nc1ccn([C@@H]2O[C@H](CO)[C@@H](O)C2O)c(=O)n1 (stereo not given in full)	inactive
Brc1ccc(Oc2ccc(Br)cc2Br)cc1	inactive
Cn1sccc1=O	inactive
CC1=CC(=O)c2ccccc2C1=O	inactive
CCCCCCCCC(C)=O	inactive
N=C(N)c1ccc(OCCCCCOc2ccc(C(=N)N)cc2)cc1	inactive
CNNCc1ccc(C(=O)NC(C)C)cc1	inactive
Cc1ccccc1C(OCCN(C)C)c1ccccc1 (stereo not given)	inactive
CCCCC=O	inactive
Cc1[nH]nc2c1N=C(c1ccccc1Cl)c1cc([N+](=O)[O-])ccc1N2	inactive
O=c1cc(-c2ccccc2)oc2ccc3ccccc3c12	inactive
CCCCCCCCCCCC(=O)O	inactive
CCCCCC(C)OC(=O)COc1ccc(Cl)c2cccnc12 (stereo not given)	inactive
OCC(CO)(CBr)CBr	inactive

SMILES	outcome
CCCCc1oc2ccccc2c1C(=O)c1cc(I)c(OCCN(CC)CC)c(I)c1	inactive
c1cnc2c(c1)ccc1cccnc12	inactive
O=C(O)c1cccc(C(=O)O)n1	inactive
C=CC(C)(CCC=C(C)C)OC(C)=O (stereo not given)	inactive
CS(=O)(=O)c1ccc([C@@H](CC2CCCC2)C(=O)Nc2cnccn2)cc1Cl	inactive
CC(C)(c1ccc(Oc2ccc(N)cc2)cc1)c1ccc(Oc2ccc(N)cc2)cc1	inactive
Oc1c(Cl)cc(Cl)cc1Sc1cc(Cl)cc(Cl)c1O	inactive
CC1COCc2cc3c(cc21)C(C)(C)C(C)C3(C)C (stereo not given)	inactive
CC(=O)Nc1ccc(O)cc1	inactive
C[C@]12CC[C@@H]3c4ccc(O)cc4CC[C@H]3[C@@H]1CC[C@@H]2OC(=O)CCC1CCCC1	inactive
Cc1cc(Cc2cc(C)cc(C(C)(C)C)c2O)c(O)c(C(C)(C)C)c1	inactive
CC(C)(C)C1CCCCC1O (stereo not given)	inactive
CCCCCCCCCCCCCCC	inactive
Cc1cncc(C)c1	inactive
C=Cc1ccc(O)c(OC)c1	inactive
O=C(NO)c1ccccc1	inactive
CCCCCCCCCCCCOC(=O)c1cc(O)c(O)c(O)c1	inactive
CCCCCCCCCCCCOS(=O)(=O)O	inactive
O=C(c1ccccc1)c1ccccc1	inactive
CC(C)(C)c1ccc(O)c(O)c1	inactive
